We go through 97 compounds from PubChem BioAssay AID1117319 (Southern Research Institute, 2015).

The whole screen tested about 260,000 compounds, of which about 1,500 (0.58%) were called active. Another 5% or so got no clear call; they are omitted. These entries were drawn from the full list. Entries with a potency or affinity are not part of this list. A number with no mark means an inactive call.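 Rule for the calls: active = inhibition above a set limit at one or more doses, reproduced on every date tested; inconclusive = results disagree between test dates, or hit never tested in dose response; inactive = the rest.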

The experiment deals with Virion infectivity factor (Human immunodeficiency virus type 1 group M subtype B (isolate BH10)) + Virion infectivity factor (Human immunodeficiency virus type 1 group M subtype B (isolate BRU/LAI)) + Virion infectivity factor (Human immunodeficiency virus type 1 group M subtype B (isolate PCV12)) + Virion infectivity factor (Human immunodeficiency virus type 1 group M subtype B (isolate HXB2)) + DNA dC->dU-editing enzyme APOBEC-3G (Homo sapiens) (UniProt P69720+P69721+P69722+P69723+Q9HC16). As to the kind of experiment: HIV-1 Vif–A3G interaction blockers – biochemical, TR-FRET, GST-Vif 1-94, biotin-A3G peptide, dose response retest, primary screen (AID 1117319).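 Note: Vif residues 1-94 fused to GST binding biotinylated APOBEC3G peptide 110-148; 0% = full assay without inhibitor and 100% = GST in place of GST-Vif.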 Particulars: TR-FRET GST-Vif / biotin-A3G peptide binding; active compounds read high.
As for `COc1ccc(-c2nnc(-c3cccs3)o2)cc1OC`, the inhibition is 25.2%.
The value for `COc1cc(-c2nnc(-c3cccs3)o2)cc(OC)c1OC` was 2.65%; that for `Cc1ccc(C(=O)N[C@H](C(=O)OCC(=O)c2ccc[nH]2)C(C)C)cc1` was -7.75%; that for `Cc1ccc2c(c1)/C(=C/c1ccco1)C(=O)N2` was 6.3%.
In the case of `O=C1NC(=S)NC1=Cc1ccccc1O`, the inhibition was -3.79%.
As for `O=C1C(=Cc2ccco2)C(=O)c2ccccc21`, the inhibition was -3.58%.
Take `O=C1NC(=S)NC1=Cc1ccc(O)cc1`: the inhibition was 4.35%.
The value for `Cc1ccc(/C(O)=C2/C(=O)C(=O)N(c3ccccn3)C2c2cccc([N+](=O)[O-])c2)cc1` (configuration not stated) was 1.22%; that for `O=C(Nn1cnnc1)c1ccc(Cl)c([N+](=O)[O-])c1` was -7.17%.
With `CCN(CC)C(=O)[C@H]1C[C@H](CC(=O)NCc2ccco2)C(=O)N2CCc3c([nH]c4cc(-c5ccco5)ccc34)[C@]12C`, the inhibition is -1.87%.
As to `O=C(O)CCCNC(=O)c1cncc(Br)c1`, the inhibition is -4.15%.
On to `COc1cc(-c2nnc3n2CCCCC3)cc(OC)c1OC`, for which the inhibition was -1.21%.
For the compound `Cc1ccc(NC(=O)C(NC2CCCC2)c2ccccc2)cc1Cl` (configuration not stated), the inhibition was 21.3%.
The value for `O=C1NN(c2ccccc2)C(=O)/C1=C/c1ccc(Sc2ccc(Cl)cc2)o1` was -5.35%; that for `N#C/C(=C/c1ccc(Sc2nc3ccccc3[nH]2)o1)c1cccc(F)c1` was 25.4%; that for `N#C/C(=C\c1ccc(Sc2nc3ccccc3[nH]2)o1)c1ccccc1` was 4.57%.
With `C=CCN1C(=O)S/C(=C/c2ccc(Sc3nc4ccccc4[nH]3)o2)C1=O`, the inhibition was -2.89%.
Then `CC(C)N=C1NN=C(c2cccs2)C(CC(=O)O)S1` (configuration not stated), with 1.51%; and `CCOc1ncccc1C(=O)OCC(=O)Nc1c(C)cc(C)cc1C`, with 2.59%; and `Nc1c(C(=O)Nc2ccccc2)sc2nc3c(c(-c4ccco4)c12)CCCC3`, with -0.46%.
The value for `Nc1c(C(=O)Nc2ccccc2)sc2nc3c(c(-c4ccco4)c12)CCC3` was 13.2%; that for `COc1cc(/C=C2/CC/C(=C/c3ccc(O)c(OC)c3)C2=O)ccc1O` was 32.3%.
The value for `COc1ccc(/C=C2\CC/C(=C\c3ccc(OC)c(OC)c3)C2=O)cc1OC` was -3.91%; that for `COc1cc(/C=C2\CCC/C(=C\c3ccc(O)c(OC)c3)C2=O)ccc1O` was 3.35%; that for `COc1cc(/C=C2\CC/C(=C\c3cc(OC)c(OC)c(OC)c3)C2=O)cc(OC)c1OC` was 2.04%.
On to `Cc1cc(C)cc(OCc2ccc(C(=O)O)o2)c1`, for which the inhibition was 9.08%.
The value for `FC(F)(F)c1ccc(N=Cc2sc(N3CCOCC3)nc2-c2ccccc2)cc1` was 12.3%; that for `COc1ccc(NC(=O)CN(C)C(=O)c2sc3ccccc3c2Cl)cc1` was 1.23%; that for `CS(=O)(=O)N(Cc1ccccc1)c1ccc(C(=O)NCc2ccccc2)cc1` was 25%.
For the compound `C/C(=N\Nc1ccc(S(N)(=O)=O)cc1[N+](=O)[O-])c1ccco1`, the inhibition was -3.09%.
In the case of `O=C1OC(c2ccc(Cl)cc2)=C/C1=C/c1cccnc1`, the inhibition was 1.36%.
Then `COC(=O)C1=C(C)NC(C)=C(C(=O)OC)C1c1ccc(NC(C)=O)cc1`, with -1.45%; and `O=C(Nc1ccc(Cl)c(Cl)c1)c1ccc(Cl)c(Cl)c1`, with 22.2%.
The value for `Cc1ccc(NC(=O)c2ccc(Cl)nc2)cc1` was 16.1%.
Take `Cc1ccnc(NC(=O)c2cccc(S(=O)(=O)NCc3ccccc3)c2)c1`: the inhibition is -2.28%.
For `COc1cccc(-n2nnc3c(=O)n(Cc4ccc(Br)cc4)cnc32)c1`, the inhibition was -0.95%.
`O=C(OCC(=O)c1cccs1)c1ccc(NC(=O)c2ccco2)cc1`: the inhibition is 13.8%.
For `CCCC[N+](C)(C)CCC(=O)NC(C)(C)CS(=O)(=O)[O-]`, the inhibition was 17.8%.
With `CC1(NC(=O)CC[N+](C)(C)CCO)CS(=O)(=O)CC1S(=O)(=O)[O-]` (configuration not stated), the inhibition was 11.7%.
For the compound `CC(=O)Nc1ccc(/C(C)=N/NS(=O)(=O)c2ccccc2)cc1`, the inhibition is -13.2%.
Then `Cc1ccc(CN2CCSc3ccc(C(=O)NCc4ccco4)cc32)cc1`, with -7.52%; and `CN1C(=O)C(=C2CCCCCC2)SC1=S`, with 4.5%; and `O=C1NC(=S)SC1=C1CCCCCC1`, with 16.7%.
In the case of `O=C(Cn1ncc2c(=O)oc3ccccc3c21)NCCc1ccsc1`, the inhibition was -2.92%.
Then `COC(=O)[C@@]1(C)[C@H]2C(=O)N(Cc3ccccc3)C(=O)[C@H]2[C@H]2CN(C)C(=NC3CCCCC3)N21`, with -5.32%.
As for `COCCn1c(SCC(=O)Nc2sccc2C(N)=O)nnc1-c1ccncc1`, the inhibition is -0.42%.
Then `CCOC(=O)c1cnn2c(C(F)(F)F)cc(-c3ccco3)nc12`, with 17%.
With `O=C(O)c1cnn2c(C(F)(F)F)cc(-c3ccco3)nc12`, the inhibition is 23%.
On to `CC(=O)c1cn(N(C)c2ncc(C(F)(F)F)cc2Cl)c(=O)[nH]c1=O`, for which the inhibition is -1.96%.
The value for `CCOc1ccccc1C(=O)NCC(=O)NNC(=O)c1cccc(S(=O)(=O)Nc2ccc(OC)cc2)c1` was -2.98%.
For the compound `O=C(Nc1ccccc1)N1CCCC2CCCCC21` (configuration not stated), the inhibition was 7.94%.
Then `CC(C)C(=O)Nc1cccc(C(=O)N2CCCCC2C)c1` (configuration not stated), with 12.2%.
With `CCC(C)N1CCN(S(=O)(=O)c2ccc(NC(C)=O)cc2)CC1` (configuration not stated), the inhibition was -5.24%.
As to `Cn1c(=O)c2c(nc(CN3CCN(C(=O)c4ccco4)CC3)n2Cc2ccc(Cl)cc2)n(C)c1=O`, the inhibition was -6.63%.
Turning to `COc1ccc(OCC(=O)N2CCN(S(=O)(=O)c3ccc(Cl)cc3)CC2)cc1`, the inhibition was 0.42%.
The value for `O=C(COc1ccccc1)N1CCN(S(=O)(=O)c2ccc(Cl)cc2)CC1` was 11.7%; that for `Cn1c(N)c(C(=O)COC(=O)Cc2ccc(Cl)cc2)c(=O)n(C)c1=O` was 0.17%.
Take `CCS(=O)(=O)c1ccc2c(c1)N(S(C)(=O)=O)CC(C(=O)NN)O2` (configuration not stated): the inhibition is -7.03%.
The value for `Cc1ccc2nc(SCC(=O)N3CCN(c4ccccc4)CC3)[nH]c2c1` was -0.39%.
Turning to `O=C(CCN1C(=O)c2cccc([N+](=O)[O-])c2C1=O)Nc1nccs1`, the inhibition is -4.6%.
With `NC(=O)C1CCN(c2ccc([N+](=O)[O-])cc2Cl)CC1`, the inhibition is 12.1%.
Then `O=[N+]([O-])c1ccc(N2CCN(c3ccccc3O)CC2)c(Cl)c1`, with -0.29%.
Turning to `N#Cc1csc(CCNC(=O)c2ccccc2)n1`, the inhibition is -7.18%.
For the compound `Clc1ccccc1CSc1ncccn1`, the inhibition is -2.52%.
The value for `Nn1c(SCc2ccccc2)nnc1-c1ccco1` was 2.72%.
The value for `Nc1cc(N)nc(SCc2ccccc2Cl)n1` was 0.21%.
Take `CSc1ccc(-c2ccco2)nn1`: the inhibition was 11.8%.
Then `CSc1nnc(-c2ccco2)n1-c1ccccc1`, with 5.76%.
For the compound `c1ccc(CSc2n[nH]c(-c3ccco3)n2)cc1`, the inhibition is 28.1%.
`CCC(C)[C@H]1CNC(=S)N1CCC12CC3CC(CC(C3)C1)C2` (some centres not stated): the inhibition was 28.7%.
In the case of `Cc1ccc(N(CC(=O)NCc2ccc3c(c2)OCO3)S(=O)(=O)c2c(C)noc2C)cc1`, the inhibition was 1.33%.
As to `CCc1ccc(-c2nc(CS(=O)CC(=O)NCCN3CCCCCC3)c(C)o2)cc1` (configuration not stated), the inhibition is -8.11%.
Then `CC1CN(C(c2cccs2)c2sc3ncnn3c2O)CC(C)O1` (configuration not stated), with -3.12%.
The value for `O=S(=O)(/N=C(/Nc1cccc2ccccc12)c1ccccc1)c1ccc(Br)cc1` was 3.03%; that for `CCOC(=O)N1CCC(N2CCN(S(=O)(=O)c3ccc(C)cc3)CC2)CC1` was 3.57%.
The value for `CCCCCCC(=O)Nc1ccc(Br)cn1` was 22.8%; that for `CCCCC(=O)Nc1ccc(Br)cn1` was -2.24%.
Turning to `C/C(=N/NC(=O)c1ccccc1)c1ccc(NC(=O)C(F)(F)F)cc1`, the inhibition was 1.31%.
`Cc1ccc(OCC(O)CNCc2ccc(F)cc2)cc1` (configuration not stated): the inhibition was 4.08%.
Turning to `O=C(Nc1ccc(CN2CCCCC2)cc1)c1cccc(F)c1`, the inhibition was -2.63%.
The value for `O=C(CSc1nc2ccccc2n1CCc1ccccc1)NC1CC1` was 16.5%.
For `COc1ccc(C(=O)CSc2nc3ccccc3n2CC(=O)c2ccccc2)cc1`, the inhibition was 2.41%.
The value for `CC(=O)Nc1ccc(NC(=O)[C@@H](NC(=O)c2ccccc2F)C(C)C)cc1` was 2.31%; that for `CCC(C)[C@H](NC(=O)Nc1ccccc1F)C(=O)OC` (some centres not stated) was 85.4%.
Consider `COc1ccc(NC(=O)Nc2cccs2)cn1`, for which the inhibition was 9.16%.
The value for `Cc1cc(F)ccc1S(=O)(=O)Nc1ccccc1C(=O)Nc1ccccc1-c1nc2ccccc2[nH]1` was 16.7%; that for `Cc1cc(F)ccc1S(=O)(=O)Nc1ccccc1C(=O)Nc1ncn[nH]1` was -4.68%.
As to `COc1ccccc1NC(=O)C(C)OC(=O)CN1C(=O)C2CC=CCC2C1=O` (configuration not stated), the inhibition was -6.25%.
Consider `COc1ccc(CCN2CC(C(=O)N(C)CCn3nc(C)cc3C)CCC2=O)cc1` (configuration not stated), for which the inhibition was 6.02%.
Take `Cc1ccc(C)n1-c1ccc(C(=O)NN)cc1`: the inhibition is -3.66%.
Then `Cc1ccc(-c2ccccc2)n1-c1cccc(C(=O)O)c1`, with 0.87%; and `Cc1cc(C)n(Cc2ccc(C(=O)O)cc2)n1`, with -1.33%; and `Cc1ccc(-c2ccccc2)n1-c1ccc(C(=O)O)cc1`, with -4.6%.
Then `Cc1cc(N)ccc1-n1c(C)ccc1C`, with 15.6%; and `Cc1ccc(C)n1-c1cccc(C(=O)Nc2ccccc2)c1`, with 18.2%; and `Cc1cc(C(=O)O)ccc1-n1c(C)cc(C=C2C(=O)c3ccccc3C2=O)c1C`, with -10.7%.
The value for `CCc1ccc(C(=O)O)cc1` was 0.16%.
